PubChem BioAssay (NCATS)
Records with an inconclusive call do not appear. Activity calls are given as the source filed them. Unless noted, calls follow the shape of the dose curve; as a rule, active = well fitted curve in the direction sought with a large enough effect; inconclusive = small, poorly fitted or top-dose-only effect, or another doubt; inactive = no such curve, though single readings can be large; an effect the other way counts as inactive or inconclusive.

Key:
[1] = molecular target: Lysosomal acid glucosylceramidase (Homo sapiens) (UniProt P04062); test: Glucocerebrosidase-p2 (AID 348; in the data active = potency below about 10 µM; also: potency is read from the fitted curve at half-maximal effect); conditions: purified GBA, blue fluorogenic substrate, 40 min
Lysosomal acid glucosylceramidase (Homo sapiens), sequence (P04062 whole entry, looked up): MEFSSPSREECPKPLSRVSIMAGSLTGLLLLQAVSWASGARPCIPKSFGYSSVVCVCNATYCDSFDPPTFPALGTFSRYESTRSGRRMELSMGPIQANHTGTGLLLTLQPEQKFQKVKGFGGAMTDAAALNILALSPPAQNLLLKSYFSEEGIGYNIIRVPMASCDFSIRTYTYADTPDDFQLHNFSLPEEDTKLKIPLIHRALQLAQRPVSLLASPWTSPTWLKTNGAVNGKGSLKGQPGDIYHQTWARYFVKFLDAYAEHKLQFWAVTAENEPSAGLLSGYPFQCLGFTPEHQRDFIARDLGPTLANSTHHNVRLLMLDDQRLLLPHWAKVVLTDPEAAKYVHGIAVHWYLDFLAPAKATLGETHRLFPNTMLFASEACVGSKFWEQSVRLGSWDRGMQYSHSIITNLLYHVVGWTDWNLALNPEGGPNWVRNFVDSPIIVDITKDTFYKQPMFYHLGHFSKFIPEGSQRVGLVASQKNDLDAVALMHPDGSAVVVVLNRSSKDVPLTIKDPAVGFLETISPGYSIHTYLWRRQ
In short: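 Compounds titrated from 0.6 nM upwards against 0.2 nM enzyme in pH 5.9 citric acid/KH2PO4, taurocholate, tween-20; blue fluorogenic substrate 80 uM, 40 min room temperature, stopped and read Ex 365/Em 440 for AC50.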

[2] = molecular target: Cytochrome P450 1A2 (Homo sapiens) (UniProt P05177); test: p450-cyp1a2 (AID 410; calls by dose curve; also: potency is read from the fitted curve at half-maximal effect); conditions: recombinant CYP1A2, luciferin-ME demethylation, luminescence; series mostly up to 11.4 µM
Cytochrome P450 1A2 (Homo sapiens), sequence (P05177 whole entry, looked up): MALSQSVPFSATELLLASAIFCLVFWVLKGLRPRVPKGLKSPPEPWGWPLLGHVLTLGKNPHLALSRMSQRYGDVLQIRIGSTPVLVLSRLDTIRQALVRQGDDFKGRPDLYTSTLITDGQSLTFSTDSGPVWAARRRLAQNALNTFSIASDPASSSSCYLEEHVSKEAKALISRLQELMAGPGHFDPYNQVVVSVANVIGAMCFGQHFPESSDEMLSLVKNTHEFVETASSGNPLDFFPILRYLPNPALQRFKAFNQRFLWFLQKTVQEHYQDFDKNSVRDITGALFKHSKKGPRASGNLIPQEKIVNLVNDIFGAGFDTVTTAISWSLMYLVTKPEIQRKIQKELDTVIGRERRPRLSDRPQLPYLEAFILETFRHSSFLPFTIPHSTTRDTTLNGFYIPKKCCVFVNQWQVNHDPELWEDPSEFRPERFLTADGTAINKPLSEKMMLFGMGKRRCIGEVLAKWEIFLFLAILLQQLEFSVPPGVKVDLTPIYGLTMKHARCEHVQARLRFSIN
In short: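 Inhibition was calculated relative to 57 uM furafylline (full inhibition). The reaction used human CYP1A2 at 20nM with Luciferin-ME at its Km, 100uM, driven by an NADPH-regenerating system for 60 min at room temperature.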

[3] = Cell Viability - Hek293 (AID 427;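 active = compounds whose dose-response curve shows a full or clear partial loss of cell viability, called from curve shape rather than a numeric limit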;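 also: potency is read from the fitted curve at half-maximal effect; cells exposed to compound for 40 hours at 37 °C before reading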); conditions: qHTS
In short: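 qHTS, human embryonic kidney (adenovirus-transformed) cells; 40 hr cpd, 37 °C; CellTiter-Glo ATP luminescence. Norm: DMSO = 0, 100 uM tamoxifen = 100% inhibition. Hill-fit AC50.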

[4] = Cell Viability - HepG2 (AID 433; calls by dose curve;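 also: potency is read from the fitted curve at half-maximal effect; cells exposed to compound for 40 hours; potency for ATP loss meaning cytotoxicity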); conditions: qHTS
In short: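 In this qHTS format, a 40 h, 37 °C compound incubation of HepG2 cells in complete medium precedes a 20 min CellTiter-Glo step at room temperature. Tamoxifen and doxorubicin serve as positive controls; Hill-equation fits yield AC50.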

[5] = Stat Signaling Pathway (AID 446; active = well fitted curve in either direction with a large enough effect, not every such curve was filed as active;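 also: ME-180 cervical cancer cells given 40 pM IL-6 alongside compound; SIE-controlled beta-lactamase reporter measured as 460/530 nm FRET emission ratio; % is scaled to controls: 0 for no effect and ±100 for the full control effect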); conditions: ME-180 SIE beta-lactamase reporter, IL-6 stimulated, 5 h; at 7.69 µM (top of the series) unless noted
In short: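 Screening format detects activators and inhibitors alike: ME-180 SIE-bla cells stimulated at 40 pM IL-6 for 5 hrs with compound, then dual-emission beta-lactamase read at 405 nm excitation.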

[6] = molecular target: Glucocorticoid receptor (Homo sapiens) (UniProt P04150); test: GR-GFP Redistribution (AID 450;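 active = compounds whose dose series gives a full or clear partial fitted curve of increased nuclear translocation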; also: potency is read from the fitted curve at half-maximal effect); conditions: U2OS GR-GFP nuclear translocation, laser cytometry, 2 h
Glucocorticoid receptor (Homo sapiens), sequence (P04150 whole entry, looked up, the tested form may be a part): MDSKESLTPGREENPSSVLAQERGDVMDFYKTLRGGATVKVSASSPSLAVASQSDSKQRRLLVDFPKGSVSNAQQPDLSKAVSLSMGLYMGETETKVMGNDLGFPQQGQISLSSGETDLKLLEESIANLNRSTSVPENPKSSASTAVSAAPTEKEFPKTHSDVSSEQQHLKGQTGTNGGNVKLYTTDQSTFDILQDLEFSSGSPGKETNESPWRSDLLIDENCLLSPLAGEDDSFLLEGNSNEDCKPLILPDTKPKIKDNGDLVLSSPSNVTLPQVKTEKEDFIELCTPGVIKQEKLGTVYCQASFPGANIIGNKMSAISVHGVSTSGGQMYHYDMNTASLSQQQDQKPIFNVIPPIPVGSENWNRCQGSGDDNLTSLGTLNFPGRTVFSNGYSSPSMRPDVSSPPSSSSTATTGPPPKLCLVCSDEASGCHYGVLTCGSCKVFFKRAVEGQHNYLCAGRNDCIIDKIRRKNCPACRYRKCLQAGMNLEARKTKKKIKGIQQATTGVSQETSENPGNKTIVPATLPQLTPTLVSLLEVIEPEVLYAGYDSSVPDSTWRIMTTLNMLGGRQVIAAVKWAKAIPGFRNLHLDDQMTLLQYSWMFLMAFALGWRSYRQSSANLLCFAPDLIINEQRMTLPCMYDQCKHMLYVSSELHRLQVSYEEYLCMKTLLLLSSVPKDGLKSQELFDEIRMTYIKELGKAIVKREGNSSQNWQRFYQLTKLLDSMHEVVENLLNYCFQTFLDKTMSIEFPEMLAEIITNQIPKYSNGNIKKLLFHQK

[7] = molecular target: Glucocorticoid receptor (Homo sapiens) (UniProt P04150); test: GR-EFC Redistribution (AID 451; calls by dose curve; also: potency is read from the fitted curve at half-maximal effect); conditions: CHO-K1 GR-EFC translocation, beta-gal luminescence, 2 h
In short: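 CHO-K1 cells expressing nuclear EA and GR-ED fragments of b-gal; compounds titrated up to 46 uM final, 2 h at 37 C. GR nuclear translocation read as complemented b-gal luminescence after 1 h RT detection.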

[8] = Cell Viability - NIH 3T3 (AID 541); conditions: NIH 3T3 cell viability, qHTS; activity change, negative = cytotoxicity: at 92.2 µM (top of the series);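 also: potency is read from the fitted curve at half-maximal effect; cells exposed to compound for 40 hours; nearly all actives have a fitted effect of over 25% in size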
In short: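 AC50 values reflect concentration-dependent loss of intracellular ATP in NIH 3T3 cells after 40 hr treatment in complete culture medium, quantified by luciferase-based luminescence.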

[9] = Cell Viability - HUV-EC-C (AID 542); conditions: HUV-EC-C endothelial cell viability, qHTS; series mostly up to 92.2 µM;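 also: potency is read from the fitted curve at half-maximal effect; cells exposed to compound for 40 hours; nearly all actives have a fitted effect of over 35% in size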
In short: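 Decrease in cellular ATP, quantified by luciferase luminescence, reflects toxicity in normal human vascular endothelial HUV-EC-C cells given compound for 40 hr in complete culture medium. Values are AC50s from concentration-response curves.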

[10] = Cell Viability - H-4-II-E (AID 543); conditions: H-4-II-E rat hepatoma viability; series mostly up to 92.2 µM;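 also: potency is read from the fitted curve at half-maximal effect; cells exposed to compound for 40 hours; nearly all actives have a fitted effect of over 35% in size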
In short: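 Here, cytotoxicity is measured in the rat hepatoma line H-4-II-E as loss of intracellular ATP after 40 hr compound treatment, detected by luciferase luminescence.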

[11] = Cell Viability - SH-SY5Y (AID 544); conditions: SH-SY5Y neuroblastoma cell viability; viability change, negative = cytotoxic: at 92.2 µM (top of the series);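 also: cells exposed to compound for 40 hours; nearly all actives have a fitted effect of over 55% in size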
In short: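 Cytotoxicity is scored as a concentration-dependent fall in intracellular ATP in human SH-SY5Y cells treated 40 hr in complete culture medium. Potency is expressed as AC50 from a Hill equation fit.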

[12] = Cell Viability - Mesenchymal (AID 546); conditions: mesenchymal cells viability, qHTS; activity change, negative = cytotoxicity: at 91.7 µM (top of the series);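 also: potency is read from the fitted curve at half-maximal effect; cells exposed to compound for 40 hours before reading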
In short: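 Human kidney mesenchymal cells from normal renal glomeruli, 1000 cells/well, rested 5 hr at 37 °C, then treated 40 hr at 37 °C in complete medium. Cellular ATP read by CellTiter-Glo luminescence; AC50 from Hill-equation fits.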

[13] = molecular target: 3',5'-cyclic-AMP phosphodiesterase 4B (Homo sapiens) (UniProt Q07343); test: qHTS Assay for Inhibitors of PDE-IV (AID 607; active = well fitted activation curve with a large enough effect in the main read-out, with a control signal flat, not every such curve was filed as active; also: % of control where 0% means no effect); conditions: HEK293 ACTOne CNG channel cells, membrane potential fluorescence; series mostly up to 22.9 µM
3',5'-cyclic-AMP phosphodiesterase 4B (Homo sapiens), sequence (Q07343 whole entry, looked up): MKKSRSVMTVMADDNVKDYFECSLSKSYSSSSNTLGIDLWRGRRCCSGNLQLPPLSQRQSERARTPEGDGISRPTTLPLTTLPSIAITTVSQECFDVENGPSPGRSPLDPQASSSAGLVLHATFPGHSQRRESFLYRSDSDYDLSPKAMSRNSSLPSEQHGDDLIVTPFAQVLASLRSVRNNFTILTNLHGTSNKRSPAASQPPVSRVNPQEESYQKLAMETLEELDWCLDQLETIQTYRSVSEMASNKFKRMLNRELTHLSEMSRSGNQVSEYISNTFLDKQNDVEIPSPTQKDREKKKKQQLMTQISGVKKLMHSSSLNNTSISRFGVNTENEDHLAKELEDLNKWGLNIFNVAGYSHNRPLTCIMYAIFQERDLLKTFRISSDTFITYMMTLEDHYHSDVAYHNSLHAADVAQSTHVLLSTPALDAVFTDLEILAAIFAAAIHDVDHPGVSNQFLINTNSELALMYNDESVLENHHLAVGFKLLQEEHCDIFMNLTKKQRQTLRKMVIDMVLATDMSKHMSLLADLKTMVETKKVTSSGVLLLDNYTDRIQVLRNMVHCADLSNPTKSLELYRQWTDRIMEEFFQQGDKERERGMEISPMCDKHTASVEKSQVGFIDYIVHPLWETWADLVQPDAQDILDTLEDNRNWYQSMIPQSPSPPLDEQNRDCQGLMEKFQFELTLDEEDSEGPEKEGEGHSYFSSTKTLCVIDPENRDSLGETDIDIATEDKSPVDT
In short: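 The readout is membrane depolarisation from a cAMP-sensing CNG channel, detected with a potential dye at ex 535/em 590. Cells were HEK293-derived (endogenous PDE-IV) at 1000 cells/well, titrated up to 22.9 uM final.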

[14] = Cellular Toxicity (caspase-3) HepG2 (AID 654); conditions: HepG2 caspase-3 activation, luminescence; series mostly up to 92.2 µM;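 also: cells exposed to compound for 16 hours before reading; 0% = DMSO alone and 100% = caspase signal from 100 µM tamoxifen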
In short: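 qHTS, HepG2, 1500 cells/well, complete medium; cpd 16 h 37 °C; Caspase-Glo 3/7, 20 min RT; lum. Norm: DMSO vs 100 uM tamoxifen; AC50 Hill fit.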

[15] = Cellular Toxicity (caspase-3) Jurkat (AID 655); conditions: Jurkat caspase-3 activation, luminescence; caspase-3 activation: at 92.2 µM (top of the series), DMSO = 0%, tamoxifen = 100%;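 also: cells exposed to compound for 16 h at 37 °C before reading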
In short: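 qHTS in human Jurkat T-cell leukemia line: 16 hr compound treatment at 37 °C, caspase-3/7 activity measured by Caspase-Glo luminescence. AC50 derived from Hill equation.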

[16] = Cellular Toxicity (caspase-3) HUV-EC-C (AID 656); conditions: HUV-EC-C cells, caspase-3 activation (apoptosis); series mostly up to 92.2 µM;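 also: cells exposed to compound for 16 h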
In short: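 Concentration-dependent caspase 3/7 induction was assessed in HUV-EC-C cells exposed for 16 hours. Data scaled between DMSO and tamoxifen (100 uM) controls.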

[17] = Cellular Toxicity (caspase-3) SHSY5Y (AID 657); conditions: SH-SY5Y caspase-3 activation; series mostly up to 91.7 µM;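 also: cells exposed to compound for 16 hours at 37 °C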
In short: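 Readout: caspase-cleaved peptide-aminoluciferin substrate driving luciferase light in SH-SY5Y neuroblastoma cells after 16 h treatment. Response normalized to DMSO and 10 uM staurosporine controls.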

N=C1C=CC(=C(c2ccc(N)cc2)c2ccc(N)cc2)C=C1
active: Potency [2] 3.98 µM | Potency [3] 19.6 µM | Potency [4] 18.6 µM | Potency [8] 3.16 µM | Potency [9] 20 µM | Potency [10] 31.6 µM | viability change, negative = cytotoxic [11] -99.9% | Potency [12] 7.94 µM
inactive: Potency [1] > 11.4 µM | activity, negative = inhibition [5] -20.9% | Potency [6] > 46 µM | Potency [7] > 9.22 µM | Potency [13] | Potency [14] | Potency [15] | Potency [16] | Potency [17]
